Activity calls are given as the source filed them. Calls follow the shape of the dose curve; as a rule, active = well fitted curve in the direction sought with a large enough effect; inconclusive = small, poorly fitted or top-dose-only effect, or another doubt; inactive = no such curve, though single readings can be large; an effect the other way counts as inactive or inconclusive.
system: not listed separately; experiment: Validation qHTS assay for inhibitors of Activation Induced Cytidine Deaminase (AID): UDG Counterscreen signal (AID 1347427); conditions: biochemical UDG counterscreen, fluorescence signal; series mostly up to 115 µM; activity, negative = inhibition: at the top concentration; also: 0% is about no effect
How it was run: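 Fluorescence at 560 nm excitation, 665 nm emission reports UDG signal after 250 mM NaOH (2x) addition and 30 min. Enzymes (AID 1 uM, UDG 2 U/mL, at 4/3x) preincubated 10 min with compound, then 4 h with 4x 250 nM DJC20/DJC23 substrate at room temperature.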

| SMILES | activity, negative = inhibition |
| --- | --- |
| CN1CC[C@@]2(C)c3cc(OC(=O)Nc4ccccc4)ccc3N(C)[C@@H]12 | -6.84% (inactive) |
| C[N+]1(C)CCN(c2ccccc2)CC1 | 1.41% (inactive) |
| OC1CCCCC1N1CCC(c2ccccc2)CC1 (stereo unspecified) | 3.37% (inactive) |
| CN1C2CCC1CC(OC(c1ccccc1)c1ccccc1N)C2 (stereo unspecified) | 6.14% (inactive) |
| N[C@@]1(C(=O)O)CC[C@@H](C(=O)O)C1 | 8.42% (inactive) |
| NNC(=O)c1ccc(O)cc1 | 15.3% (inactive) |
| C#CCN[C@H](C)Cc1ccccc1 | 4.11% (inactive) |
| C[N+](C)(C)CC#CCOC(=O)Nc1cccc(Cl)c1 | 13.9% (inactive) |
| Oc1ccc2c3c1O[C@H]1c4oc5ccccc5c4C[C@@]4(O)C(C2)N(CC2CC2)CCC314 (stereo partly specified) | 1.77% (inactive) |
| C[C@@H]1O[C@@H](O[C@H]2C[C@@H](O)[C@]3(CO)[C@@H]4C(CC[C@]3(O)C2)[C@@]2(O)CC[C@H]([C@@H]3COC(=O)C3)[C@@]2(C)C[C@H]4O)[C@H](O)[C@H](O)[C@H]1O (stereo partly specified) | 10.2% (inactive) |
| CP(=O)(O)C1=CCNCC1 | 4.28% (inactive) |
| NC(=O)CI | 11% (inactive) |
| Cc1c2ccncc2c(C)c2c1[nH]c1ccccc12 | 2.27% (inactive) |
| NCCc1ccc(S(=O)(=O)F)cc1 | 6.44% (inactive) |
| NCCc1c[nH]c2ccc(C(N)=O)cc12 | 9.37% (inactive) |
| CC1(C(=O)O)C2CCC(O2)C1(C)C(=O)O (stereo unspecified) | 3.06% (inactive) |
| COc1ccc2c(c1)C13CCCCC1C(C2)N(C)CC3 (stereo unspecified) | 10.3% (inactive) |
| CCOC(=O)c1ncn2c1[C@@H]1CCCN1C(=O)c1cc(OC)ccc1-2 | 4.87% (inactive) |
| O=S1(=O)N(CCN2CC=C(c3c[nH]c4cc(F)ccc34)CC2)c2cccc3c2N1CCC3 | -6.89% (inactive) |
| COc1ccc(CNC(=O)/C=C/c2ccc3[nH]cc(CCN(C)C)c3c2)cc1 | 9.82% (inactive) |

| SMILES | activity, negative = inhibition |
| --- | --- |
| CCCN(CCC)CCc1ccc(O)c(O)c1 | 6.7% (inactive) |
| OCc1cnc[nH]1 | 6.34% (inactive) |
| CC(N)c1cccc(Cl)c1Cl (stereo unspecified) | 3.76% (inactive) |
| CNc1ccc2oc(C[C@H]3O[C@@]4(CC[C@H]3C)O[C@H]([C@H](C)C(=O)c3ccc[nH]3)[C@H](C)C[C@H]4C)nc2c1C(=O)O | -14.5% (inactive) |
| NCC(CP(=O)(O)O)c1ccc(Cl)cc1 (stereo unspecified) | 12.9% (inactive) |
| C[C@H](Cc1ccc2c(c1)OC(C(=O)O)(C(=O)O)O2)NC[C@H](O)c1cccc(Cl)c1 | 10.4% (inactive) |
| O=[N+]([O-])/C=C/c1ccc2c(c1)OCO2 | 11.4% (inactive) |
| CCCN(CCC)[C@H]1CCc2c(F)ccc(O)c2C1 | 9.99% (inactive) |
| NC(=O)COc1c(F)cc(SCCNS(=O)(=O)c2ccccc2)cc1F | -6.79% (inactive) |
| C[N+]1(C)C2CCC1CC(OC(=O)c1c[nH]c3ccccc13)C2 (stereo unspecified) | -9.27% (inactive) |
| C=CCN1CCC23c4c5ccc(O)c4O[C@H]2C(=O)CC[C@@]3(O)C1C5 (stereo partly specified) | 13.1% (inactive) |
| NCCCP(=O)(O)O | 0.0933% (inactive) |
| C[N+]1(C)CCOC(O)(c2ccc(-c3ccc(C4(O)C[N+](C)(C)CCO4)cc3)cc2)C1 (stereo unspecified) | 8% (inactive) |
| CCCC[N+]1(C)C2CC(OC(=O)[C@H](CO)c3ccccc3)CC1C1OC12 (stereo partly specified) | 3.53% (inactive) |
| CCCN1CCC[C@@H](c2cccc(O)c2)C1 | 12.5% (inactive) |
| C=CCN1C[C@@H](C)N([C@H](c2ccc(C(=O)N(CC)CC)cc2)c2cccc(OC)c2)C[C@@H]1C | 2.53% (inactive) |
| NC(N)=NOCC[C@H](N)C(=O)O | -5.54% (inactive) |
| CC(C)(C)c1o[nH]c(=O)c1CC(N)C(=O)O (stereo unspecified) | 1.44% (inactive) |
| COc1ccc2c(c1O)-c1cccc3c1[C@@H](C2)N(C)CC3 | 11% (inactive) |

biological target: Single-stranded DNA cytosine deaminase (Homo sapiens) (UniProt Q9GZX7); experiment: Validation qHTS assay for inhibitors of Activation Induced Cytidine Deaminase (AID): AID signal (AID 1347429); conditions: Recombinant AID, FRET ssDNA deamination with UDG, fluorescence; series mostly up to 115 µM; activity change, negative = inhibition: at the top concentration; also: % is scaled to controls: 0 for no effect and ±100 for the full control effect
Sequence (Q9GZX7 whole entry, looked up): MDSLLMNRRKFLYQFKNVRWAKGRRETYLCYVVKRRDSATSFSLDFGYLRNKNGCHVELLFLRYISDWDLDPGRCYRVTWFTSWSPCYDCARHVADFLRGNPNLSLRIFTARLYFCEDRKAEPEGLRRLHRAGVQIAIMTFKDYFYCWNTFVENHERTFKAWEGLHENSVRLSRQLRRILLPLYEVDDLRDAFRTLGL
How it was run: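 AID+UDG coupled FRET deamination; cpds up to 114 uM final; DJC20/DJC23 substrate, 4 hr RT; NaOH stop, 30 min RT; read Ex 540/Em 590.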

| SMILES | activity change, negative = inhibition |
| --- | --- |
| CN1CC[C@@]2(C)c3cc(OC(=O)Nc4ccccc4)ccc3N(C)[C@@H]12 | -7.6% (inactive) |
| C[N+]1(C)CCN(c2ccccc2)CC1 | 4.91% (inactive) |
| OC1CCCCC1N1CCC(c2ccccc2)CC1 (stereo unspecified) | 12.5% (inactive) |
| CN1C2CCC1CC(OC(c1ccccc1)c1ccccc1N)C2 (stereo unspecified) | 13.7% (inactive) |
| N[C@@]1(C(=O)O)CC[C@@H](C(=O)O)C1 | 14.4% (inactive) |
| NNC(=O)c1ccc(O)cc1 | 16.3% (inactive) |
| C#CCN[C@H](C)Cc1ccccc1 | 13.8% (inactive) |
| C[N+](C)(C)CC#CCOC(=O)Nc1cccc(Cl)c1 | 18.7% (inactive) |
| Oc1ccc2c3c1O[C@H]1c4oc5ccccc5c4C[C@@]4(O)C(C2)N(CC2CC2)CCC314 (stereo partly specified) | 3.22% (inactive) |
| C[C@@H]1O[C@@H](O[C@H]2C[C@@H](O)[C@]3(CO)[C@@H]4C(CC[C@]3(O)C2)[C@@]2(O)CC[C@H]([C@@H]3COC(=O)C3)[C@@]2(C)C[C@H]4O)[C@H](O)[C@H](O)[C@H]1O (stereo partly specified) | 15% (inactive) |
| CP(=O)(O)C1=CCNCC1 | 8.06% (inactive) |
| NC(=O)CI | 23.9% (inactive) |
| Cc1c2ccncc2c(C)c2c1[nH]c1ccccc12 | 132% (inactive) |
| NCCc1ccc(S(=O)(=O)F)cc1 | 9.56% (inactive) |
| NCCc1c[nH]c2ccc(C(N)=O)cc12 | 19.4% (inactive) |
| CC1(C(=O)O)C2CCC(O2)C1(C)C(=O)O (stereo unspecified) | 5.82% (inactive) |
| COc1ccc2c(c1)C13CCCCC1C(C2)N(C)CC3 (stereo unspecified) | 12.5% (inactive) |
| CCOC(=O)c1ncn2c1[C@@H]1CCCN1C(=O)c1cc(OC)ccc1-2 | 11.1% (inactive) |
| COc1ccc(CNC(=O)/C=C/c2ccc3[nH]cc(CCN(C)C)c3c2)cc1 | 12% (inactive) |

| SMILES | activity change, negative = inhibition |
| --- | --- |
| CCCN(CCC)CCc1ccc(O)c(O)c1 | 39.5% (inactive) |
| OCc1cnc[nH]1 | 15.5% (inactive) |
| CC(N)c1cccc(Cl)c1Cl (stereo unspecified) | 13.2% (inactive) |
| CNc1ccc2oc(C[C@H]3O[C@@]4(CC[C@H]3C)O[C@H]([C@H](C)C(=O)c3ccc[nH]3)[C@H](C)C[C@H]4C)nc2c1C(=O)O | -7.58% (inactive) |
| NCC(CP(=O)(O)O)c1ccc(Cl)cc1 (stereo unspecified) | 12.5% (inactive) |
| C[C@H](Cc1ccc2c(c1)OC(C(=O)O)(C(=O)O)O2)NC[C@H](O)c1cccc(Cl)c1 | 18.3% (inactive) |
| O=[N+]([O-])/C=C/c1ccc2c(c1)OCO2 | 78.5% (inactive) |
| CCCN(CCC)[C@H]1CCc2c(F)ccc(O)c2C1 | 106% (inactive) |
| NC(=O)COc1c(F)cc(SCCNS(=O)(=O)c2ccccc2)cc1F | -5.78% (inactive) |
| C[N+]1(C)C2CCC1CC(OC(=O)c1c[nH]c3ccccc13)C2 (stereo unspecified) | -12.4% (inactive) |
| C=CCN1CCC23c4c5ccc(O)c4O[C@H]2C(=O)CC[C@@]3(O)C1C5 (stereo partly specified) | 24.6% (inactive) |
| NCCCP(=O)(O)O | 0.891% (inactive) |
| CCCC[N+]1(C)C2CC(OC(=O)[C@H](CO)c3ccccc3)CC1C1OC12 (stereo partly specified) | 8.94% (inactive) |
| CCCN1CCC[C@@H](c2cccc(O)c2)C1 | 25.7% (inactive) |
| C=CCN1C[C@@H](C)N([C@H](c2ccc(C(=O)N(CC)CC)cc2)c2cccc(OC)c2)C[C@@H]1C | 5.44% (inactive) |
| NC(N)=NOCC[C@H](N)C(=O)O | -5.04% (inactive) |
| CC(C)(C)c1o[nH]c(=O)c1CC(N)C(=O)O (stereo unspecified) | 17.9% (inactive) |
| COc1ccc2c(c1O)-c1cccc3c1[C@@H](C2)N(C)CC3 | 87.5% (inactive) |

Source: PubChem BioAssay (NCATS)
